Granule exo inh = LAMP-1 surface exposure blockers, TALL-104 cells – cell-based, flow cytometry, MLPCN library, primary screen. AID 651702, 2012. inhibition, % at 10 µM. actives 0.66% (n = 360,000). TALL-104 LAMP-1 surface exposure; cells stimulated with thapsigargin and PMA;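 active = inhibition above about 55%, limit read from the data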
NTR1 ag = agonists of human NTR1, primary screen, imaging, U2OS cells, beta-arrestin-GFP, high content; Neurotensin receptor type 1 (Homo sapiens), P30989; NTR1-U2OS beta-arrestin-GFP spot imaging, agonist mode; activation, % at 20 µM; actives 0.17% (n = 330,000);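 active = activation at or above 40% of the spot to cytoplasm intensity ratio, with at least 20 cells analyzed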;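 also: 0% = DMSO without peptide and 100% = 100 nM NTR1 peptide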
Target sequence (P30989 whole entry, looked up): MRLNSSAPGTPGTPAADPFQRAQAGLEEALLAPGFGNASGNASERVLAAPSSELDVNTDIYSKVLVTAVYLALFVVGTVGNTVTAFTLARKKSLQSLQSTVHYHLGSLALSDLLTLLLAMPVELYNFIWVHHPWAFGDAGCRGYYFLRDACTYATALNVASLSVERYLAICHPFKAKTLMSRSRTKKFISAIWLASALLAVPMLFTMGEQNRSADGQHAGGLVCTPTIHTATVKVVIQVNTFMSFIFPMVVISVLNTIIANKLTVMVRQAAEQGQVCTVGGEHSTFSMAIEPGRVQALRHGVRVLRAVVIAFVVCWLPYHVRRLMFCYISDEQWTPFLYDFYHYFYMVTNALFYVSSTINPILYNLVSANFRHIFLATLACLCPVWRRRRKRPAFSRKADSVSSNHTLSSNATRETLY
m5-HT2A agonist = mouse Htr2a agonists via beta-arrestin recruitment, primary screen, cell-based, luminescence. 5-hydroxytryptamine receptor 2A (Mus musculus), P35363. CHO-K1 mHTR2A beta-arrestin complementation; percent of 30 µM serotonin response. activation, % at 7.6 µM. actives 0.66% (n = 360,000). AID 624169, 2012;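 active = activation above a run cutoff, the mean activation of all tested compounds plus 3 SD, cut at about 14% in these data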;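 also: 0% = plate median of compound wells and 100% = 30 µM serotonin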
Beta2AR agonist = beta2AR agonists driving receptor internalization, primary screen, cell-based, FAP fluorogen, flow cytometry. Beta-2 adrenergic receptor (Homo sapiens), P07550. Am2.2-beta2AR cells. response, % (test concentration not listed). actives 0.43% (n = 340,000). AID 504454, 2011;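 active = response above a set limit, near 3 SD of response in nonfluorescent compounds, cut at about 42% in these data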
ABHD5 PLIN5 PPI = ABHD5-PLIN5 interaction inhibitors, primary screen, cell lysate, split luciferase complementation, luminescence | actives 0.78% (n = 360,000) | inhibition, % at 4 µM | Split G. princeps luciferase complementation, 4 h | Perilipin-5 (Homo sapiens) + 1-acylglycerol-3-phosphate O-acyltransferase ABHD5 (Homo … | AID 602281, 2012;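 active = inhibition above the mean inhibition across every tested compound plus 3 SD, cut at about 22% in these data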;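 also: 0% = DMSO only wells and the 100% control is not disclosed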
ABHD5-PLIN5 conf = ABHD5-PLIN5 interaction inhibitors, confirmation, biochemical, luminescence; inhibition, % at 4 µM; actives 67% (n = 2,200); shares compounds with ABHD5 PLIN5 PPI; AID 651612, 2012; in the data active = inhibition above about 23%;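 also: 0% = DMSO vehicle wells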
HNF4 split-luc = HNF4 dimerization inhibitors, counter-screen for ABHD5-PLIN5 interaction inhibitor project, biochemical, split-luciferase complementation, luminescence. shares compounds with ABHD5 PLIN5 PPI. inhibition, % at 4 µM. actives 77% (n = 2,200). AID 651674, 2012;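 active = mean inhibition across replicate wells exceeding the computed hit threshold, cut at about 13% in these data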;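 also: light from luciferase halves that rejoin when HNF4 fusion proteins dimerize; 0% = DMSO only wells and the 100% control is not given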
* marks the source's active call; other numbers are inactive results. Hits are enriched below; roughly 2.3% of the tested compounds scored in any of these assays.

O=C(CC1Sc2ncnn2C1=O)Nc1ccccc1 (configuration not stated) was read as Granule exo inh 6, NTR1 ag -2, m5-HT2A agonist 0, Beta2AR agonist 13, ABHD5 PLIN5 PPI 27*, ABHD5-PLIN5 conf 11 and HNF4 split-luc 47*.
`COc1cc(C=C2CCCC(=Cc3ccc(OCC4CO4)c(OC)c3)C2=O)ccc1OCC1CO1` (configuration not stated) gave Granule exo inh -1, m5-HT2A agonist 4, ABHD5 PLIN5 PPI 24*, ABHD5-PLIN5 conf 37* and HNF4 split-luc 21*.
For COc1cc(C2/C(=C(\O)c3ccc4c(c3)OCCO4)C(=O)C(=O)N2Cc2ccco2)cc(OC)c1OC (configuration not stated) the results were Granule exo inh 0, NTR1 ag 0, m5-HT2A agonist 8, Beta2AR agonist 2, ABHD5 PLIN5 PPI 29*, ABHD5-PLIN5 conf 3 and HNF4 split-luc 5.
`COc1cccc2c1O/C(=N\O)C(C(=O)Nc1cccc(Br)c1)C2` (configuration not stated) gave Granule exo inh -3, m5-HT2A agonist 3, Beta2AR agonist 1 and ABHD5 PLIN5 PPI 1.
Screening COC(=O)c1ccc(COc2ccc(/C=N/O)cc2)o1 returned Granule exo inh 8, NTR1 ag 0, m5-HT2A agonist 4, Beta2AR agonist 4 and ABHD5 PLIN5 PPI 5.
Screening CC#CC[N+](C)(C)CCCCCCCCCCCC returned Granule exo inh -1, NTR1 ag 1, m5-HT2A agonist 0, Beta2AR agonist 11, ABHD5 PLIN5 PPI 27*, ABHD5-PLIN5 conf 13 and HNF4 split-luc 0.
For CCCCNC1C(CC)C(CCC)C(C#N)(C#N)C1(C#N)C#N (configuration not stated) the results were Granule exo inh 2, NTR1 ag 2, m5-HT2A agonist -1, Beta2AR agonist 21, ABHD5 PLIN5 PPI 29*, ABHD5-PLIN5 conf 64* and HNF4 split-luc 53*.
Screening Fc1ccc(CN2CCN(c3ncnc4scc(-c5ccc(F)cc5)c34)CC2)cc1 returned Granule exo inh 5, NTR1 ag 17, m5-HT2A agonist -1, Beta2AR agonist 15 and ABHD5 PLIN5 PPI -4.
Screening Cc1ccc(CNC(=O)c2ccc3c(c2)NC(=O)CS3)cc1 returned Granule exo inh -2, NTR1 ag -1, m5-HT2A agonist -1, Beta2AR agonist 5 and ABHD5 PLIN5 PPI -4.
Cc1[nH]c2ccccc2c1C(=O)C(=O)N1CCN(C(=O)c2ccco2)CC1 was read as Granule exo inh -3, NTR1 ag -1, m5-HT2A agonist 0, Beta2AR agonist -8 and ABHD5 PLIN5 PPI -1.
`Cc1ccc(-c2nn(C)c(=O)c3ccccc23)cc1CNC(=O)NC1CCCCC1` gave Granule exo inh 0, NTR1 ag 1, m5-HT2A agonist -4, Beta2AR agonist -3 and ABHD5 PLIN5 PPI 4.
COc1ccc(/C=C/C(=O)CC(O)(c2ccccc2)C(F)(F)F)cc1 (configuration not stated) was read as Granule exo inh -4, NTR1 ag 7, m5-HT2A agonist 3, Beta2AR agonist 7, ABHD5 PLIN5 PPI 41*, ABHD5-PLIN5 conf 72* and HNF4 split-luc 53*.
`CC1CN(Cc2c(O)ccc3c2oc(=O)c2ccccc23)CC(C)O1` (configuration not stated) gave Granule exo inh -2, NTR1 ag 5, m5-HT2A agonist -11, Beta2AR agonist 11, ABHD5 PLIN5 PPI 49*, ABHD5-PLIN5 conf 72* and HNF4 split-luc 44*.
For CCN(CC)C(=O)CSc1nc2ccccc2c(=O)n1CC the results were Granule exo inh -2, NTR1 ag 0, m5-HT2A agonist 2, Beta2AR agonist -11 and ABHD5 PLIN5 PPI 1.
For CC(=O)c1ccc2noc(-c3ccc(C)cc3)c2c1 the results were Granule exo inh 6, NTR1 ag 2, m5-HT2A agonist 3, Beta2AR agonist 4, ABHD5 PLIN5 PPI 29*, ABHD5-PLIN5 conf 14 and HNF4 split-luc 22*.
Screening COc1ccc(C(=O)/C=C2/C(=O)Nc3ccccc32)cc1OC returned Granule exo inh -13, NTR1 ag 7, m5-HT2A agonist 6, Beta2AR agonist -20, ABHD5 PLIN5 PPI 43*, ABHD5-PLIN5 conf 53* and HNF4 split-luc 85*.
Cc1c(NC(=O)c2ccc(S(=O)(=O)Nc3ccccc3F)cc2)c(=O)n(-c2ccccc2)n1C was read as Granule exo inh -12, NTR1 ag 0, m5-HT2A agonist 1, Beta2AR agonist -6 and ABHD5 PLIN5 PPI -2.
CN1C/C(=C/c2ccncc2)C(=O)/C(=C/c2ccncc2)C1 was read as Granule exo inh -6, NTR1 ag -2, m5-HT2A agonist -1, Beta2AR agonist 7 and ABHD5 PLIN5 PPI 1.
Screening COc1ccc(OC)c(-c2csc(NC(=O)C3COc4ccccc4O3)n2)c1 (configuration not stated) returned Granule exo inh 4, NTR1 ag 9, m5-HT2A agonist -1, Beta2AR agonist -1 and ABHD5 PLIN5 PPI 2.
Screening COc1cc2c(cc1OC)CN(C(=O)c1ccc(Cl)c(S(=O)(=O)N3CCCC3)c1)CC2 returned Granule exo inh -4, NTR1 ag 3, m5-HT2A agonist -2, Beta2AR agonist 3 and ABHD5 PLIN5 PPI -7.
For CC(C)c1ccc(NC2CCCN(C(=O)c3ccnc(Cl)c3)C2)cc1 (configuration not stated) the results were Granule exo inh -1, NTR1 ag 1, m5-HT2A agonist 1, Beta2AR agonist -2 and ABHD5 PLIN5 PPI -3.
`Nc1nc(Sc2ccc([N+](=O)[O-])c3nonc23)c2[nH]cnc2n1` gave Granule exo inh 27, m5-HT2A agonist 1, Beta2AR agonist 13, ABHD5 PLIN5 PPI 53*, ABHD5-PLIN5 conf 83* and HNF4 split-luc 110*.
`CCCn1c(NCc2ccc3c(c2)OCO3)nc2ccccc21` gave Granule exo inh 0, NTR1 ag 1, m5-HT2A agonist -3, Beta2AR agonist -8 and ABHD5 PLIN5 PPI -3.
`NC(Cc1ccc(C(F)(F)F)cc1)c1csc(NC(=O)Nc2ccccc2Oc2ccccc2)n1` (configuration not stated) gave Granule exo inh 19, m5-HT2A agonist 8 and ABHD5 PLIN5 PPI -10.
`CCC1CCCCN1CCCNC(=O)CCC(=O)N1CCOc2ccccc21` (configuration not stated) gave Granule exo inh 15, NTR1 ag 0, m5-HT2A agonist 3, Beta2AR agonist 0 and ABHD5 PLIN5 PPI 4.
O=C(NCc1ccccc1)c1nc(S(=O)(=O)Cc2ccccc2)ncc1Cl was read as Granule exo inh 44, NTR1 ag 11, m5-HT2A agonist -10, Beta2AR agonist 26, ABHD5 PLIN5 PPI 51*, ABHD5-PLIN5 conf 89* and HNF4 split-luc 105*.

High-throughput results as filed in PubChem BioAssay.
